A number with no mark means an inactive call. Activity calls are given as the source filed them. Calls come from the whole dose curve; as a rule, active = well fitted curve in the direction sought with a large enough effect in the repeat runs; inconclusive = weak or mixed curves; inactive = flat fitted curve, though single readings scatter.

Consider 38 compounds from PubChem BioAssay (Tox21).
% is set by controls: 0 for no effect and ±100 for the full control effect.

The nature of the assay: qHTS assay to test for compound auto fluorescence at 460 nm (blue) in HEK293 cell free culture (AID 720681). The note with it: cell-free medium, autofluorescence 405/460 nm (blue); series mostly up to 91.3 µM. In a few lines: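 Test compounds were pinned into cell-free culture medium (DMEM with 10% FBS) and fluorescence was read directly at Ex/Em 405/460 nm. Signals were expressed as fluorescence equivalents of triamterene, with DMSO vehicle as control.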
In general terms: qHTS replaces the single test concentration by a dilution series.
Turning to `O=S(=O)(Oc1ccc(Cl)cc1)c1ccccc1`, the outcome was inactive.
As to `CN1CCN(C(c2ccccc2)c2ccccc2)CC1`, the fluorescence, % of fluorescent control was -0.0336% [at 18.6 µM].
Take `COS(=O)(=O)C(F)(F)F`: the compound was called inactive.
On to `C=C(C)C(=O)OCC`, for which the result was inactive.
Regarding `CCC(Cl)CCC(Cl)C(Cl)CC(Cl)C(Cl)C(Cl)CCl` (stereo not drawn), the compound was classed as inactive.
Turning to `O=[N+]([O-])c1ccc2[nH]ncc2c1`, the result was inactive.
For the compound `O=S(c1cc(Cl)cc(Cl)c1O)c1cc(Cl)cc(Cl)c1O`, the compound was called inactive.
Consider `Clc1ccc(Cn2c(CN3CCCC3)nc3ccccc32)cc1`, for which the fluorescence, % of fluorescent control is -0.0089% [at 18.6 µM].
On to `O=C1c2ccccc2S(=O)(=O)N1CCCCN1CCN(c2ncccn2)CC1`, for which the result was inactive.
With `C/C(=C(\CCOP(=O)(O)O)SC(=O)c1ccccc1)N(C=O)Cc1cnc(C)nc1N`, the fluorescence, % of fluorescent control is -0.0157% [at 18.6 µM].
Regarding `CCC(C)(C)CC`, the result was inactive.
`NC(=O)C(c1ccccc1)(c1ccccc1)[C@@H]1CCN(CCc2ccc3c(c2)CCO3)C1`: the result was inactive.
For `O=C(c1ccc(F)cc1)C1CCN(CCn2c(=S)[nH]c3ccccc3c2=O)CC1`, the call was inactive.
With `COc1ccc(C(=O)c2ccc(OC)cc2O)c(O)c1`, the compound was classed as inactive.
As to `CCCCC(CC)COC(=O)CCCCCCCCC(=O)OCC(CC)CCCC` (stereo not drawn), the outcome was inactive.
Same read-out and setting: next, `c1ccc(CNCCNCc2ccccc2)cc1`: “inactive”; `C#CCN(C)CCCOc1ccc(Cl)cc1Cl`: “inactive”.
As to `CC(=O)c1ccc2c(c1)N(CCCN(C)C)c1ccccc1S2`, the fluorescence, % of fluorescent control was -0.103% [at 18.6 µM].
`CCCCCCCCCCCCCCCCCCOS(=O)(=O)O`: the result was inactive.
For `Brc1c2ccccc2cc2ccccc12`, the compound was classed as inactive.
In the case of `O=C(NCCO[N+](=O)[O-])c1cccnc1`, the outcome was inactive.
With `CCOc1ccc(O)cc1`, the outcome was inactive.
Regarding `C=C1[C@H]2CC[C@@H]3[C@H]2C(C)(C)CCC[C@]13C`, the call was inactive.
As for `CCCCC(CC)CN1C(=O)C2C3C=CC(C3)C2C1=O` (stereo not drawn), the compound was classed as inactive.
The same measure, in the same setting: under `CC(C)CC(=O)C1C(=O)c2ccccc2C1=O` stands “inactive”; under `CC1OC(=O)C(C)OC1=O` (stereo not drawn), “inactive”.
Take `OC(CN1CCC(Cc2ccc(F)cc2)CC1)c1ccc(Cl)cc1` (stereo not drawn): the outcome was inactive.
As to `CCCCC(=O)OCC(=O)[C@H]1[C@H](C)C[C@H]2[C@@H]3C[C@H](F)C4=CC(=O)C=C[C@]4(C)[C@@]3(F)[C@@H](O)C[C@@]21C`, the outcome was inactive.
With `CC(C)C[C@H]1C(=O)N2CCC[C@H]2[C@]2(O)O[C@](NC(=O)[C@@H]3C=C4c5cccc6[nH]c(Br)c(c56)C[C@H]4N(C)C3)(C(C)C)C(=O)N12`, the compound was called inactive.
As for `CC(C)(CO)[N+](=O)[O-]`, the call was inactive.
Take `O=C(OCCc1ccccc1)c1ccccc1`: the outcome was inactive.
Turning to `COc1ccc(S(=O)(=O)N2C(=O)[C@@](c3ccccc3OC)(N3C[C@H](O)C[C@H]3C(=O)N(C)C)c3cc(Cl)ccc32)c(OC)c1`, the result was inactive.
With `O=C1OC(CN2CCOCC2)CN1/N=C/c1ccc([N+](=O)[O-])o1` (stereo not drawn), the fluorescence, % of fluorescent control is -0.128% [at 18.6 µM].
Regarding `OC[C@H]1O[C@@H](OCCc2ccc(O)cc2)[C@H](O)[C@@H](O)[C@@H]1O`, the compound was classed as inactive.
Same read-out and setting: under `Cc1[nH]c(C)c(Cl)c(=O)c1Cl` stands “inactive”; under `CCCCCCCN`, “inactive”.
Consider `C[Si](C)(CCCN)O[Si](C)(C)CCCN`, for which the compound was classed as inactive.
As for `CCOC(=O)C(F)(F)F`, the compound was classed as inactive.
